Compound activity (PubChem BioAssay)
Hits are enriched below; roughly 18% of the tested compounds scored in any of these assays.
VDR inh: vitamin D3 receptor (human) inhibition. P11473. VDR-SRC2-3 peptide fluorescence polarization, 2 h. Potency, µM, without a hit: max response, negative = inhibition, most hits filed as inhibitors. actives 0.93% (n = 400,000); note: % is set by controls: 0 for no effect and ±100 for the full control effect
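VDR–SRC2-3 interaction, FP format. Cmpds 23 nl via pintool, brief spin, 2 h ambient incubation.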
TDP1 inh: inhibitors of human tyrosyl-DNA phosphodiesterase TDP1; Q9NUW8; actives 0.28% (n = 350,000); recombinant TDP1, AlphaScreen DNA substrate cleavage; Potency, µM (doses to about 130 µM), without a hit: at the top dose activity change, negative = inhibition, usual class: inhibitors; note: % is set by controls: 0 for no effect and ±100 for the full control effect; nearly all actives have a fitted effect of over 40% in size
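E. coli-derived human Tdp1, 1 nM final. Cpd preinc 15 min RT; substrate 15 nM final, 5 min RT; AS bead mix 10 ug/ml final, 10 min RT. Signal loss = tyrosine-FITC cleavage. No-enzyme wells = max signal.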
GCN5L2 inh: GCN5L2 (KAT2A) acetyltransferase inhibition | Q92830 | GCN5L2 HAT assay, ThioGlo1 CoA-SH fluorescence | Potency, µM (top dose mostly 58.9 µM), without a hit: at the top dose activity change, negative = inhibition, hits mostly inhibitors | actives 0.21% (n = 390,000) | AID 504327; note: % is set by controls: 0 for no effect and ±100 for the full control effect
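Preincubate 20nM GCN5L2 with compound 15 min, RT → add 50uM ThioGlo1 + 75uM H3(1-25) + 70uM acetyl-CoA → read fluorescence 0 and 20 min. Primary qHTS; fluorescent artifacts likely.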
TDP1 cell CPT: growth inhibition of DT40 Tdp1-/-;hTDP1 cells with camptothecin (screen for TDP1 inhibitors). AID 686979. actives 12% (n = 420,000). chicken DT40 Tdp1-/-;hTDP1 cells + 20 nM CPT, ATP luminescence, 48 h. Potency, µM (titrated, usually from 46.2 µM), without a hit: at the highest dose activity change, negative = growth inhibition, usual class: inhibitors; note: % is set by controls: 0 for no effect and ±100 for the full control effect; nearly all actives have a fitted effect of over 55% in size
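Cell growth measured by CellTiter-Glo luminescence after a minimum 48 h, 37 C compound exposure with 20 nM CPT in Tdp1-knockout DT40 cells stably expressing hTDP1, seeded 400/well; qHTS titration format.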
TDP1 cell noCPT: qHTS for Inhibitors of human tyrosyl-DNA phosphodiesterase 1 (TDP1): qHTS in cells in absence of CPT; AID 686978, 2013; Potency, µM (titrated, usually from 46.2 µM), inactives show at the highest dose activity change, negative = growth inhibition, usual class: inhibitors; actives 15% (n = 420,000); DT40 Tdp1-/- hTDP1 cells, no CPT, ATP luminescence, 48 h; note: % is set by controls: 0 for no effect and ±100 for the full control effect; nearly all actives have a fitted effect of over 55% in size
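Compound effects on proliferation are scored in DT40 Tdp1-/-;hTDP1 cells in the absence of CPT. ATP levels (CellTiter-Glo luminescence) are recorded after a ≥48 hr, 37 °C incubation.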
PLK1 PBD block: blocks phosphopeptide binding to human PLK1 polo-box domain; Potency, µM, without a hit: max response, negative = inhibition, most hits filed as inhibitors; actives 2.8% (n = 360,000); Plk1 PBD binding of FITC phosphopeptide, fluorescence polarization; P53350; AID 720504; note: series mostly up to about 57 µM; % is set by controls: 0 for no effect and ±100 for the full control effect; nearly all actives have a fitted effect of over 65% in size
VDR confirm: confirmation of human vitamin D receptor inhibitors. Potency, µM, actives largely listed as inhibitors. VDR-coactivator inhibition assay, qHTS confirmation. shares compounds with VDR inh. actives 89% (n = 840)
VDR FP fluor: confirmation of human VDR-coactivator binding inhibitors, fluorescein label; shares compounds with VDR inh; VDR-coactivator binding, fluorescein fluorescence polarization; Potency, µM (highest dose often 57.1 µM), for inactives: at the top dose activity change, negative = inhibition, most hits filed as inhibitors; actives 48% (n = 840); AID 602200
VDR bla: inhibits human VDR in beta-lactamase reporter cells. shares compounds with VDR inh. AID 602202. VDR beta-lactamase reporter cells, FRET ratio; cells co-treated with VDR agonist LG190178. actives 23% (n = 840). Potency, µM (titrated, usually from 46.1 µM), for the others: at the top dose activity change, negative = inhibition, usual class: inhibitors; note: % is set by controls: 0 for no effect and ±100 for the full control effect
VDR viability: cytotoxic in counter-screen for VDR inhibitors; cytotoxicity counter-screen, cell viability, qHTS; Potency, µM (titrated, usually from 48.3 µM), for inactives: top-dose activity change, negative = cytotoxicity, actives largely listed as cytotoxic; actives 18% (n = 840); shares compounds with VDR inh;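 note: plate controls were DMSO for no effect and high-concentration cycloheximide for full effect; nearly all actives have a fitted effect of over 75% in size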
Starred values were filed as active, the others as inactive; ? = inconclusive; · = no result given. Calls come from the whole dose curve; as a rule, active = well fitted curve in the direction sought with a large enough effect; inconclusive = small, poorly fitted or top-dose-only effect, or another doubt; inactive = no such curve, though single readings can be large; an effect the other way counts as inactive or inconclusive. Potency is the fitted concentration of half-maximal effect.

SMILES | VDR inh | TDP1 inh | GCN5L2 inh | TDP1 cell CPT | TDP1 cell noCPT | PLK1 PBD block | VDR confirm | VDR FP fluor | VDR bla | VDR viability
CC1CCN(C2=C(NS(=O)(=O)c3ccccc3)C(=O)c3ccccc3C2=O)CC1 | 0% | · | -8% | ? | ? | -7% | · | · | · | ·
O=c1[nH]c(/C=C/c2cccc([N+](=O)[O-])c2)c([N+](=O)[O-])c(=O)[nH]1 | 28µM* | · | -12% | -5% | 7% | -5% | 12* | 7.1µM* | 24% | ?
CC1(C)CC(NC(=O)c2ccccn2)CC(C)(C)N1O | 3% | -9% | -7% | -7% | -2% | ? | · | · | · | ·
O=c1[nH]c(/C=C/c2ccc(Cl)cc2Cl)c([N+](=O)[O-])c(=O)[nH]1 | 18µM* | · | -24% | -23% | -18% | -15% | 4.7* | ? | -16% | 21%
N#CC1=C(N)C(C#N)(C#N)C(c2cccnc2)C2CC(c3ccccc3)CC=C12 (stereo unspecified) | 25µM* | 2% | -5% | 16µM* | 21µM* | 27µM* | ? | 8.9µM* | ? | -16%
C=CCC(C)(O)C#Cc1ccccc1 (stereo unspecified) | 4% | 2% | · | · | · | · | · | · | · | ·
O=c1oc(CCO)cc2ccc(Br)cc12 | 19% | 2% | 0% | 0% | 6% | -9% | · | · | · | ·
COc1ccc(OC)c(NC(=O)c2nc(S(=O)(=O)Cc3ccccc3)ncc2Cl)c1 | 10µM* | 7% | ? | 0.58µM* | 0.58µM* | ? | 12* | ? | 8.2µM* | 8.2µM*
CSc1nc(-c2ccc(Cl)cc2Cl)[nH]c(=O)c1C#N | -24% | 3% | 1% | -19% | ? | ? | · | · | · | ·
C[C@@H]1CN([C@@H](C)CO)C(=O)CCCn2nncc2CO[C@H]1CN(C)C(=O)Nc1cccc(Oc2ccccn2)c1 | · | · | · | -1% | 0% | -2% | · | · | · | ·
COc1ccc(-c2nc3cnc(OC)nc3n(Cc3cccc(OC)c3)c2=O)cc1 | -3% | · | ? | 5% | -11% | · | · | · | · | ·
O=C(O)CN1C(=O)/C(=C\c2cc(Br)ccc2OCc2ccc(F)cc2)SC1=S | 71µM* | · | ? | 5% | 0% | 21µM* | ? | 32µM* | 24% | 11%
O=c1[nH]c(/C=C\c2cccc(Cl)c2)nc(O)c1[N+](=O)[O-] | 28µM* | · | -11% | 3% | -23% | 0% | 13* | ? | 20% | 16%
CN1CCN(C(=S)C(=O)Nc2ccc(Br)cc2)CC1 | ? | -4% | 0% | 13µM* | ? | 2.4µM* | 4* | 3.5µM* | -3% | -15%
C=CS(=O)(=O)c1c2cc(OC)ccc2nc2ccc(OC)cc12 | 50µM* | · | · | 2.3µM* | 2.6µM* | 2.7µM* | 24* | 14µM* | ? | ?
